From PubChem BioAssay AID624297 (National Center for Advancing Translational Sciences (NCATS), 2012)
Screen size: about 340,000 compounds; about 6,200 (1.8%) were called active. Inconclusive results (about 10%) are left out. Many of the other results were omitted from the sample, so actives are more common in it than they were. A number with no mark means an inactive call. Calls come from the whole dose curve; as a rule, active = well fitted activation curve with a large enough effect; inconclusive = small, poorly fitted or top-dose-only effect; inactive = no such curve, though single readings can be large or run the other way.

Assay: A quantitative high throughput screen for small molecules that induce DNA re-replication in SW480 colon adenocarcinoma cells. For re-replication activation: % of control where 0% means no effect. Note: nearly all actives have a fitted effect of over 55% in size.
Conditions: Hoechst DNA content imaging, 48 h; series mostly up to 46.1 µM; re-replication activation: at the top concentration
In short: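 Readout is total intensity of Hoechst-stained nuclei, excited at 405 nm and collected at 500-530 nm. Compound treatment lasted 48 hr at 37 C in 5% CO2 before staining.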
Potency is the fitted concentration of half-maximal effect.

SMILES | Potency | re-replication activation
COc1ccc(S(=O)(=O)N(C)C[C@H]2Oc3c(NC(=O)Nc4ccc5c(c4)OCO5)cccc3C(=O)N([C@H](C)CO)C[C@@H]2C)cc1 | – | 7.42%
COc1cccc(NC(=O)CN(C)CC(=O)c2c(N)n(Cc3ccccc3)c(=O)n(C)c2=O)c1 | – | -17.4%
O=C(Nc1ccc2nc3n(c(=O)c2c1)CCCC3)c1ccc(Cl)nc1 | – | 3.67%
C[C@]12c3[nH]c4ccc(Cl)cc4c3CCN1C(=O)[C@@H](CC(=O)NCCCn1ccnc1)C[C@@H]2C(=O)N1CCOCC1 | – | 59.9%
COc1ccc(Br)cc1/C=N/Nc1ccc(S(=O)(=O)Nc2ccccc2C(=O)O)cc1[N+](=O)[O-] | – | -2.84%
FC(F)(F)c1cnc(Oc2ccccc2-c2nnc(-c3ccc(Cl)cc3)o2)c(Cl)c1 | – | -3.88%
Cc1cc(NC(=O)CSc2nnc(-c3ccco3)n2N)no1 | – | -6.78%
CCOc1ccc(NC(=O)CSc2nc3ccccc3c(=O)n2Cc2cccs2)cc1 | 1.64 µM (active) | –
Cc1ccccc1NC(=O)c1cc(S(=O)(=O)Nc2cccc(C(=O)O)c2)ccc1Cl | – | -6.95%
O=C(c1ccc(Cl)c(S(=O)(=O)N2CCCCCC2)c1)N1CCN(c2ccc(O)cc2)CC1 | – | -4.95%
Cc1cn(COC/C=C/c2ccccc2)c(=O)[nH]c1=O | – | -0.895%
Cc1ccc(S(=O)(=O)N2CCCCC2)cc1C(=O)N(C)CC(=O)Nc1cccc(F)c1 | – | 3.47%
O=C(NCCc1ccccc1)c1cccc(NC(=O)c2ccccc2)c1 | – | -30.1%
CCCNC(=O)c1onc(CSc2ccc(F)cc2)c1C(=O)NC(C)C | – | -5.91%
Nc1ccc2nc3c(=O)[nH]c(=S)[nH]c3nc2c1 | 4.61 µM (active) | –
COc1ccc(CCNC(=O)COC(=O)c2cc(=O)c3ccccc3o2)cc1 | – | -28.9%
NC(=O)c1ncn([C@@H]2O[C@H](CNCc3cnc(N4CCOCC4)s3)[C@@H](O)[C@H]2O)n1 | – | 2.79%
Cc1cc(C)nc(SCC(=O)N(C)C)n1 | – | -6.02%
CCCCN(CCCC)CC(O)Cn1c2ccccc2c(=O)c2ccccc21 (centres undefined) | 7.31 µM (active) | –
CCN1C[C@@H]2[C@@H]3C(=O)N(Cc4ccccc4)C(=O)[C@@H]3[C@](C)(C1=O)N2C(=O)c1ccc(C(C)(C)C)cc1 | – | -7.2%
CC(C)(C)c1cc(C(=O)NN)n(Cc2ccc(Cl)cc2Cl)n1 | 11.6 µM (active) | –
COc1ccc(NC(=O)CN(C)C(=O)c2cccc(S(=O)(=O)N3CCN(c4ccccc4)CC3)c2)cc1 | – | -64.6%
CCOC(=O)c1cnc2sccn2c1=O | 14.6 µM (active) | –
CN(C)c1ccc(C2N(C)C(=O)c3ccccc3N2C)cc1 (centres undefined) | – | -1.45%
CC1(C)N=C(N)NC(Nc2ccc(Cl)cc2)=N1 | – | 1.78%

SMILES | Potency | re-replication activation
O=C(COc1ccc([N+](=O)[O-])cc1Cl)Nc1ccc2[nH]c(=O)[nH]c2c1 | – | -3.8%
O=C(NCCC1CCCCN1S(=O)(=O)c1cccs1)C(=O)Nc1ccc(F)cc1F (centres undefined) | 11.2 µM (active) | –
O=C(NN=Cc1ccccc1)c1ccccc1 | – | -1.63%
O=[N+]([O-])c1ccccc1/C=C/CN1CCC(O)CC1 | – | 4.87%
NNC(=O)c1ccc(Cl)cc1Cl | – | 0.838%
CC(C)CN1CC(C)C(=O)N(c2ccccc2)C1=S (centres undefined) | – | 0.56%
O=C(NN=Cc1ccc(N2CCOCC2)cc1)c1cc2ccccc2cc1O | – | -21.4%
Cc1ccc(SCC(=O)N2CCN(c3ccc(F)cc3)CC2)cc1 | – | 2.77% [at 1.84 µM]
Cc1cc([N+](=O)[O-])c(=O)[nH]c1C | – | -0.856%
CC1CN(Cc2ccccc2)C(=S)NC1=O (centres undefined) | – | -6.62%
COC(=O)[C@]1(CC(C)C)N[C@H](c2ccc(SC3CCCCC3)cc2)[C@@H]2C(=O)N(C)C(=O)[C@@H]21 | – | -11.8%
O=c1c2ccccc2ncn1CCc1ccncc1 | – | 2.42%
CC(=O)Nc1ccc(Nc2c3ccccc3nc3ccccc23)cc1 | 18.4 µM (active) | –
CCCCCCCCCCOC(=O)Cn1c(COc2cccc(OC)c2)[n+](C)c2ccccc21 | – | -6.85%
COC(=O)c1c(NC(C)=O)sc(C(=O)Nc2ccccc2OC)c1C | – | -22.9%
CCOc1cccc(SCc2noc(C(=O)NC(C)C)c2C(=O)O)c1 | – | -7.12%
CCOc1ccc(C2C(C(=O)NC)=C(C)Nc3nc4ccccc4n32)cc1OC (centres undefined) | – | -12.1%
O=C(COC(=O)c1ccccc1O)NCc1ccco1 | – | -9.2%
CCOC(=O)c1sc(NC(=O)COc2ncnc3ccccc23)c(C(=O)OCC)c1C | – | 6.73%
Cc1cccn2c(=O)c3cc(C(=O)NC4CCCCC4)sc3nc12 | – | -5.17%
Cc1cc(-c2ccc(C)c(S(=O)(=O)NCCCN(Cc3ccccc3)C(C)C)c2)on1 | 18.4 µM (active) | –
O=C(Cc1ccc(Cl)cc1)c1ccccc1 | – | -2.09%
Cc1cc(C(=O)OCC(=O)NCc2ccco2)c(C)n1-c1ccccc1 | 7.31 µM (active) | –
N#CC(Cc1cc2ccccc2n1S(=O)(=O)c1ccccc1)OCc1ccccc1 (centres undefined) | – | 15.5%
